± gives the standard deviation of the averaged measurements.
Compound: CC(C)c1cccc(C(C)C)c1N1C(=O)c2ccc(O)cc2C1=O
Assay: BioMAP readout fold decrease vs vehicle (vehicle/treated); higher = stronger decrease of the readout vs vehicle (values <1 mean increase)
Experimental: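 BioSeek BioMAP human primary cell (co-)culture systems (3C, 4H, LPS, SAg, BE3C, CASM3C, hDFCGF, KF3CT) treated with 5HPP-33 at 1.48, 4.44, 13.3 and 40 µM. Read-outs are protein levels by ELISA, proliferation and SRB total protein. Duplicate rows per assay are averaged as replicates. Tested in ToxCast Phase II for this study; exposure time not stated.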
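Further: Co-cultures of keratinocytes, bronchial epithelial and smooth muscle cells, fibroblasts, HUVECs and PBMCs under stimuli like LPS, TNF-α, IFN-γ, IL-1β, TGF-β or EGF, SRB reflecting cytotoxicity.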

hDFCGF_MMP1
BioMAP readout fold decrease (1.48 µM): 0.956 ± 0.05 | BioMAP readout fold decrease (4.44 µM): 0.93304 ± 0.00091 | BioMAP readout fold decrease (13.3 µM): 0.85 ± 0.0086 | BioMAP readout fold decrease (40 µM): 1.09 ± 0.13

KF3CT_ICAM1
BioMAP readout fold decrease (1.48 µM): 0.999 ± 0.092 | BioMAP readout fold decrease (4.44 µM): 1.03 ± 0.037 | BioMAP readout fold decrease (13.3 µM): 0.9245 ± 0.0078 | BioMAP readout fold decrease (40 µM): 1.08 ± 0.062

3C_Eselectin
BioMAP readout fold decrease (1.48 µM): 1.04 ± 0.051 | BioMAP readout fold decrease (4.44 µM): 1.056 ± 0.0015 | BioMAP readout fold decrease (13.3 µM): 0.99 ± 0.023 | BioMAP readout fold decrease (40 µM): 1.39 ± 0.034

KF3CT_IL1a
BioMAP readout fold decrease (1.48 µM): 0.969 ± 0.029 | BioMAP readout fold decrease (4.44 µM): 0.992 ± 0.045 | BioMAP readout fold decrease (13.3 µM): 0.987 ± 0.034 | BioMAP readout fold decrease (40 µM): 2.08 ± 0.17

4H_uPAR
BioMAP readout fold decrease (1.48 µM): 1.2 ± 0.045 | BioMAP readout fold decrease (4.44 µM): 1.3 ± 0.038 | BioMAP readout fold decrease (13.3 µM): 1.361 ± 0.0024 | BioMAP readout fold decrease (40 µM): 2.33 ± 0.26

4H_VEGFRII
BioMAP readout fold decrease (1.48 µM): 1.07 ± 0.028 | BioMAP readout fold decrease (4.44 µM): 1.03 ± 0.021 | BioMAP readout fold decrease (13.3 µM): 1.2 ± 0.076 | BioMAP readout fold decrease (40 µM): 1.45 ± 0.069

SAg_MIG
BioMAP readout fold decrease (1.48 µM): 1.05 ± 0.017 | BioMAP readout fold decrease (4.44 µM): 1.04 ± 0.012 | BioMAP readout fold decrease (13.3 µM): 1.07 ± 0.034 | BioMAP readout fold decrease (40 µM): 7.73 ± 1.1

CASM3C_uPAR
BioMAP readout fold decrease (1.48 µM): 1.15 ± 0.1 | BioMAP readout fold decrease (4.44 µM): 1.21 ± 0.037 | BioMAP readout fold decrease (13.3 µM): 1.29 ± 0.05 | BioMAP readout fold decrease (40 µM): 2.6 ± 0.26

3C_hLADR
BioMAP readout fold decrease (1.48 µM): 1.04 ± 0.038 | BioMAP readout fold decrease (4.44 µM): 1.55 ± 0.048 | BioMAP readout fold decrease (13.3 µM): 4.27 ± 0.47 | BioMAP readout fold decrease (40 µM): 7.36 ± 0.11

LPS_CD40
BioMAP readout fold decrease (1.48 µM): 1.33 ± 0.17 | BioMAP readout fold decrease (4.44 µM): 1.67 ± 0.1 | BioMAP readout fold decrease (13.3 µM): 2.699 ± 0.02 | BioMAP readout fold decrease (40 µM): 4.12 ± 0.32

Reference: the supplement of paper PMC3616981
